Data on 38 compounds can be found in PubChem BioAssay (NCATS).

Each structure is given as a SMILES string. Several values for one entry are separate records, joined by “and”; a condition that tells them apart may be missing. Equal entries are not always repeated. Records with an inconclusive call do not appear. Where a call stands in place of a potency, no number is given. Activity calls are given as the source filed them. Unless noted, calls come from the whole dose curve; as a rule, active = well fitted inhibition curve with a large enough effect; inconclusive = small, poorly fitted or top-dose-only effect; inactive = no such curve, though single readings can be large or run the other way.

The first assay can be described thus: Counterscreen qHTS for small molecule stabilizers of the endoplasmic reticulum resident proteome: GLuc-NoTag assay (AID 1508627). The following applies: Gaussia luciferase NoTag secretion counterscreen, luminescence, thapsigargin 100 nM for final 4 h; series mostly up to 76.4 µM. In outline:
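Counterscreen line: SH-SY5Y-GLuc-NoTag cells, treated with compound 19 hr before a 4 hr, 100 nM thapsigargin calcium depletion. Secreted Gaussia luciferase in the medium was measured by luminescence after coelenterazine was added (0.07x final), with cells unlysed.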
`O=c1oc2ccccc2c(O)c1Cc1c(O)c2ccccc2oc1=O`: the result was inactive.

In the case of `C[C@H](N)C(=O)c1ccccc1`, the outcome was inactive.

In the case of `COc1c2c(cc3c1OCO3)CCN(C)C2`, the compound was classed as inactive.

`NNc1ccccc1`: the outcome was inactive.

For the compound `C[C@H]1[C@@H]2Cc3ccc(O)cc3[C@@]1(C)CCN2C`, the outcome was inactive.

A short description of a further assay: Confirmatory qHTS for small molecule stabilizers of the endoplasmic reticulum resident proteome: Secreted ER Calcium Modulated Protein (SERCaMP) assay (AID 1508628). Note: nearly all actives have a fitted effect of over 40% in size. Note: potency is the fitted concentration of half-maximal effect. To be noted: SERCaMP secreted luciferase ER calcium/proteostasis reporter; series mostly up to 76.3 µM. Summed up: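 Reporter secretion upon ER calcium depletion (100 nM thapsigargin, 4 h, 37C) is measured as medium luminescence with coelenterazine, after 16 h compound pretreatment of SH-SY5Y-GLuc-SERCaMP cells; primary at three concentrations up to 38.3 uM, follow-up at 11 (up to 76.6 uM).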
On the technique in general: In qHTS, concentration-response curves come from the screen itself.
For `O=c1oc2ccccc2c(O)c1Cc1c(O)c2ccccc2oc1=O`, the Potency result was “inactive”.

As for `COc1c2c(cc3c1OCO3)CCN(C)C2`, the Potency result was “inactive”.

Regarding `CNCC(=O)c1ccc(O)c(O)c1`, the Potency result was “inactive”.

For the compound `NNc1ccccc1`, the Potency entry was “inactive”.

Regarding `O=C(CCCN1CCC2(CC1)C(=O)NCN2c1ccccc1)c1ccc(F)cc1`, the Potency is 5.62 µM (active) and 2.24 µM (active) and 3.16 µM (active).

In the case of `C[C@H]1[C@@H]2Cc3ccc(O)cc3[C@@]1(C)CCN2C`, the Potency is 22.4 µM (active).

Another assay can be described thus: Primary qHTS for small molecule stabilizers of the endoplasmic reticulum resident proteome: Secreted ER Calcium Modulated Protein (SERCaMP) assay (AID 1508630). Note: potency is the fitted concentration of half-maximal effect. The following applies: SH-SY5Y GLuc-SERCaMP (Gaussia luciferase released on ER calcium loss) secretion, thapsigargin, luminescence; series mostly up to 38.4 µM. In outline:
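The SH-SY5Y reporter protocol was run at 3 concentrations up to 38.3 uM (primary) or 11 concentrations (follow-up): 16 h compound, 100 nM thapsigargin for 4 h, then extracellular luciferase luminescence.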
Take `CCCCC/C=C\C/C=C\C/C=C\C/C=C\CCCC(=O)NCC(=O)O`: the Potency entry was “inactive”.

As for `Nc1nc(N)nc(NC2CC2)n1`, the Potency result is “inactive”.

On to `O=c1[nH]oc2c1CCNC2`, for which the Potency result is “inactive”.

Take `CCC(C)(C)c1ccc(O)cc1`: the Potency result was “inactive”.

In the case of `NC1=NC(=O)C(c2ccccc2)O1` (stereo not drawn), the Potency entry was “inactive”.

As to `CCCOC(=O)c1cncn1C(C)c1ccccc1` (stereo not drawn), the Potency result is “inactive”.

For `CC(C)=CC1C(C(=O)OCN2C(=O)C3=C(CCCC3)C2=O)C1(C)C` (stereo not drawn), the Potency result was “inactive”.

In the case of `CCC1(c2ccc(N)cc2)CCC(=O)NC1=O` (stereo not drawn), the Potency entry was “inactive”.

Consider `CCN[C@@H](C)Cc1cccc(C(F)(F)F)c1`, for which the Potency entry is “inactive”.

For `C[C@]12CCC(=O)C=C1CC[C@@H]1[C@@H]2CC[C@]2(C)C(=O)CC[C@@H]12`, the Potency entry was “inactive”.

As to `COc1cccc2c1C(=O)c1c(O)c3c(c(O)c1C2=O)C[C@@](O)(C(=O)CO)CC3OC1CC(N2CCOC(OC)C2)C(O)C(C)O1` (stereo partly drawn), the Potency result was “inactive”.

With `CCCCCCC(=O)CCCCCC/C=C/C[C@@H](O)[C@H](O)[C@@](N)(CO)C(=O)O`, the Potency entry was “inactive”.

Turning to `CCN[C@H](C)Cc1cccc(C(F)(F)F)c1`, the Potency entry was “inactive”.

For the compound `O=P1(N(CCCl)CCCl)NCCCO1` (stereo not drawn), the Potency entry is “inactive”.

On to `O=C1CN=C(c2ccccc2)c2cc([N+](=O)[O-])ccc2N1`, for which the Potency result was “inactive”.

In the case of `C[C@]12CCC(=O)C=C1CC[C@@H]1[C@H]3CC[C@](C)(O)[C@@]3(C)CC[C@@H]12`, the Potency result is “inactive”.

Regarding `COc1cccc([C@@]2(O)CCCC[C@@H]2CN(C)C)c1`, the Potency entry is “inactive”.

As to `CC(Cc1ccccc1)N(C)Cc1ccco1` (stereo not drawn), the Potency result was “inactive”.

Regarding `O=C1c2ccccc2C(=O)C1C(=O)C(c1ccccc1)c1ccccc1`, the Potency result was “inactive”.

Turning to `C#C[C@]1(O)CC[C@H]2[C@@H]3CCC4=CC(=O)CC[C@]4(C)[C@H]3CC[C@@]21C`, the Potency result is “inactive”.

In the case of `CC1(C)C(C=C(Cl)Cl)C1C(=O)OC(C#N)c1cccc(Oc2ccccc2)c1` (stereo not drawn), the Potency entry is “inactive”.

As to `CCC1(c2ccccc2)C(=O)N(COC)C(=O)N(COC)C1=O`, the Potency entry is “inactive”.

Take `COC(=O)C(Cl)C(=O)OC`: the Potency result is “inactive”.

For the compound `C[C@]12CCC(=O)C=C1CC[C@@H]1[C@@H]2CC[C@@]2(C)[C@H]1CC[C@]2(C)O`, the Potency entry is “inactive”.

Take `CCN(CCO)CCn1c(Cc2ccccc2)nc2c1c(=O)n(C)c(=O)n2C`: the Potency result was “inactive”.

As to `O=C(CCCN1CCC2(CC1)C(=O)NCN2c1ccccc1)c1ccc(F)cc1`, the Potency is 1 µM (active).

As for `O=C(N/N=C/c1ccc([N+](=O)[O-])o1)c1cc([N+](=O)[O-])cc([N+](=O)[O-])c1O`, the Potency entry is “inactive”.

On to `C=CCN1C[C@H](C)N([C@H](c2ccc(C(=O)N(CC)CC)cc2)c2cccc(OC)c2)C[C@H]1C`, for which the Potency result is “inactive”.

Turning to `CCN(CC)C(=O)[C@@H]1C=C2c3cccc4[nH]cc(c34)C[C@H]2N(C)C1`, the Potency result was “inactive”.

With `ClCCN1CCCC1`, the Potency result was “inactive”.

As to `CN1CCC(O)(c2ccc(F)cc2)C(C(=O)c2ccc(F)cc2)C1` (stereo not drawn), the Potency entry is “inactive”.

For `NCCc1ccc(O)cc1`, the Potency entry was “inactive”.

The next assay can be described thus: A High-Content qHTS Against Drug Library for the Identification of Small Molecules that Inhibit DYT1 Early Onset Primary Dystonia-Associated Cell Pathology (AID 1645839; calls by dose curve). The following applies: HEK293 Flp-In EGFP-delE TorsinA, punctate imaging, 48 h; series mostly up to 46.1 µM. Summed up:
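High-content imaging quantified EGFP-TorsinA mislocalization in HEK293-derived cells inducibly expressing DYT1 mutant torsinA, after 48 h exposure to compound given together with tetracycline induction. Cell count served as a toxicity channel alongside %pathology.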
For the compound `O=c1oc2ccccc2c(O)c1Cc1c(O)c2ccccc2oc1=O`, the compound was called inactive.

`C[C@H](N)C(=O)c1ccccc1`: the compound was classed as inactive.

Turning to `Nc1nc(N)nc(NC2CC2)n1`, the compound was called inactive.

With `O=c1[nH]oc2c1CCNC2`, the outcome was inactive.

With `COc1c2c(cc3c1OCO3)CCN(C)C2`, the outcome was inactive.

Take `CCC(C)(C)c1ccc(O)cc1`: the result was inactive.

For the compound `NC1=NC(=O)C(c2ccccc2)O1` (stereo not drawn), the compound was called inactive.

With `CCCOC(=O)c1cncn1C(C)c1ccccc1` (stereo not drawn), the result was inactive.

As to `CC(C)=CC1C(C(=O)OCN2C(=O)C3=C(CCCC3)C2=O)C1(C)C` (stereo not drawn), the result was inactive.

Regarding `CCC1(c2ccc(N)cc2)CCC(=O)NC1=O` (stereo not drawn), the outcome was inactive.

With `CCN[C@@H](C)Cc1cccc(C(F)(F)F)c1`, the outcome was inactive.

For the compound `CNCC(=O)c1ccc(O)c(O)c1`, the compound was classed as inactive.

For `C[C@]12CCC(=O)C=C1CC[C@@H]1[C@@H]2CC[C@]2(C)C(=O)CC[C@@H]12`, the result was inactive.

For the compound `COc1cccc2c1C(=O)c1c(O)c3c(c(O)c1C2=O)C[C@@](O)(C(=O)CO)CC3OC1CC(N2CCOC(OC)C2)C(O)C(C)O1` (stereo partly drawn), the compound was called inactive.

For the compound `CCCCCCC(=O)CCCCCC/C=C/C[C@@H](O)[C@H](O)[C@@](N)(CO)C(=O)O`, the compound was called inactive.

For the compound `CCN[C@H](C)Cc1cccc(C(F)(F)F)c1`, the compound was classed as inactive.

As for `O=P1(N(CCCl)CCCl)NCCCO1` (stereo not drawn), the outcome was inactive.

Take `O=C1CN=C(c2ccccc2)c2cc([N+](=O)[O-])ccc2N1`: the compound was called inactive.

Consider `C[C@]12CCC(=O)C=C1CC[C@@H]1[C@H]3CC[C@](C)(O)[C@@]3(C)CC[C@@H]12`, for which the call was inactive.

Turning to `COc1cccc([C@@]2(O)CCCC[C@@H]2CN(C)C)c1`, the outcome was inactive.

Take `CC(Cc1ccccc1)N(C)Cc1ccco1` (stereo not drawn): the result was inactive.

Take `O=C1c2ccccc2C(=O)C1C(=O)C(c1ccccc1)c1ccccc1`: the compound was called inactive.

`C#C[C@]1(O)CC[C@H]2[C@@H]3CCC4=CC(=O)CC[C@]4(C)[C@H]3CC[C@@]21C`: the call was inactive.

`CC1(C)C(C=C(Cl)Cl)C1C(=O)OC(C#N)c1cccc(Oc2ccccc2)c1` (stereo not drawn): the result was inactive.

With `CCC1(c2ccccc2)C(=O)N(COC)C(=O)N(COC)C1=O`, the outcome was inactive.

For the compound `COC(=O)C(Cl)C(=O)OC`, the compound was called inactive.

Turning to `C[C@]12CCC(=O)C=C1CC[C@@H]1[C@@H]2CC[C@@]2(C)[C@H]1CC[C@]2(C)O`, the outcome was inactive.

For the compound `CCN(CCO)CCn1c(Cc2ccccc2)nc2c1c(=O)n(C)c(=O)n2C`, the compound was called inactive.

Take `O=C(CCCN1CCC2(CC1)C(=O)NCN2c1ccccc1)c1ccc(F)cc1`: the call was inactive.

`O=C(N/N=C/c1ccc([N+](=O)[O-])o1)c1cc([N+](=O)[O-])cc([N+](=O)[O-])c1O`: the compound was called inactive.

For `C=CCN1C[C@H](C)N([C@H](c2ccc(C(=O)N(CC)CC)cc2)c2cccc(OC)c2)C[C@H]1C`, the result was inactive.

For the compound `C[C@H]1[C@@H]2Cc3ccc(O)cc3[C@@]1(C)CCN2C`, the call was inactive.

With `ClCCN1CCCC1`, the call was inactive.

For `CN1CCC(O)(c2ccc(F)cc2)C(C(=O)c2ccc(F)cc2)C1` (stereo not drawn), the outcome was inactive.

For `NCCc1ccc(O)cc1`, the outcome was inactive.
